Reference: PubChem BioAssay AID2551 (National Center for Advancing Translational Sciences (NCATS), 2010)
About 17,000 (5.5%) of roughly 310,000 compounds were called active. Entries that show only a call come without a potency. Inconclusive results (about 11%) are left out. The sample holds actives, similar compounds and a random draw of the others, so the mix is not that of the screen. Unmarked numbers belong to inactive results. Calls follow the shape of the dose curve; as a rule, active = well fitted inhibition curve with a large enough effect; inconclusive = small, poorly fitted or top-dose-only effect, or effect the other way; inactive = no such curve, though single readings can be large or run the other way.
Also: nearly all actives have a fitted effect of over 60% in size.
Potency is read from the fitted curve at half-maximal effect.

The molecules below were run against Nuclear receptor ROR-gamma (Mus musculus) (UniProt P51450) (assay: qHTS for inhibitors of ROR gamma transcriptional activity). Settings: Drosophila S2 Gal4-RORgamma UAS-luciferase reporter, 20 h; series mostly up to 53.6 µM.
Sequence of Nuclear receptor ROR-gamma (Mus musculus) (P51450 whole entry, looked up, the tested form may be a part): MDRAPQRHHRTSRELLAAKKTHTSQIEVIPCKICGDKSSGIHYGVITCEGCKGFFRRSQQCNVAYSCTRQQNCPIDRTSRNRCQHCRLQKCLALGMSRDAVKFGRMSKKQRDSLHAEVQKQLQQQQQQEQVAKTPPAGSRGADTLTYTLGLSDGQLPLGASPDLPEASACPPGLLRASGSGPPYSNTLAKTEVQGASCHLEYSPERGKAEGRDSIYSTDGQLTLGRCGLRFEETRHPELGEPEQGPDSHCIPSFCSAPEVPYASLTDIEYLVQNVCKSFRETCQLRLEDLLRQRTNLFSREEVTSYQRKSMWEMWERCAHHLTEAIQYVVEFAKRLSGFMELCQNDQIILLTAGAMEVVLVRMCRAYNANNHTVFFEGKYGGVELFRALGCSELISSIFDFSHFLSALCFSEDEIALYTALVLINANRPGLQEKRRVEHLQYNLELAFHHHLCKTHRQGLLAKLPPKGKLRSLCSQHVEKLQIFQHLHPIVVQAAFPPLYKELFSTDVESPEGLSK
Text: NIH Molecular Libraries Probe Production Network [MLPCN] NIH Chemical Genomics Center [NCGC] MLPCN Grant: R03 DA026211-01 Assay Provider: Dan Littman, New York University Assay Overview: The retinoic acid-related orphan receptor (ROR) gamma is a transcription factor that has a central role in the differentiation of Th17 cells, a subset of T helper cells that secrete the inflammatory cytokines IL-17, IL-17F, and IL-22. Th17 cells have been implicated in graft versus host disease, autoimmune disease and asthma. ROR gamma is induced in naive T helper cells in the presence of TGF-beta combined with IL-6, IL-21, or IL-23, and thereafter directs the expression of the Th17 lineage cytokines. To study the mechanism of action of ROR gamma, an insect cell-based assay was screened. This Drosophila Schneider cell line was stably transfected with two vectors: a gene expressing a fusion of the Gal4 DNA binding domain and ROR gamma transactivation domain under the control of the metallothionine promoter and a Photinus luciferase reporter regulated by the Gal4 binding site enhancer, UAS. […] Small molecule inhibitors of ROR gamma activity are detected by a decrease in luciferase reporter activity.
Assay Protocol Summary: For screening, 600 cells in 4 uL/well were dispensed into white solid 1536-well plates (Grenier) using a solenoid-based dispenser. Following transfer of 23 nL compound or DMSO vehicle by a pin tool, the plates were incubated 1 hr at ambient temperature, and 1 uL/well copper sulfate (700 uM final concentration) was added. The plates were centrifuged 15 s at 1000 RPM and incubated 20 hr at ambient temperature. After addition of 1.5 uL Photinus luciferase detection reagent, the plates were incubated 10 min at ambient temperature and then read by an ViewLux (Perkin Elmer) to detect luminescence. Keywords: NIH Roadmap, MLPCN, MLI, MLSMR, qHTS, NCGC, qHTS, nuclear hormone receptor, retinoic acid-related orphan receptor, ROR gamma
With COc1cc(C)cc(CN2CCC(Cc3ccccc3)CC2)c1O the Potency was “inactive”. For Clc1ccc(CN2CCCCCC2)cc1Cl, the Potency was “inactive”. COc1ccc2[nH]c(=O)c(C3c4cc(OC)c(OC)cc4CCN3C(=O)c3ccco3)cc2c1 (centres undefined) was tested, and the Potency was “inactive”. For COc1cccc(CNC(=O)C2CCCN(S(=O)(=O)N3CC(C)CC(C)C3)C2)c1 (centres undefined), the Potency was “inactive”. With O=C(Cc1ccccc1)NC(=S)Nc1ccc(N2CCCCC2)cc1 the Potency was 2.24 µM (active). CSCCC(NS(=O)(=O)c1ccc(C)cc1)C(=O)NCCc1c[nH]c2ccccc12 (centres undefined) was tested, and the Potency was “inactive”. In the case of Oc1c(Cl)cc(Cl)c(Cl)c1Cc1c(O)c(Cl)cc(Cl)c1Cl, the Potency was 5.62 µM (active). In the case of C/C(=N\Nc1ncc(Cl)cc1Cl)c1cccs1, the Potency was 10 µM (active). In the case of CC(=O)Nc1cccc(NC(=O)c2ccc3c(c2)CCN3S(C)(=O)=O)c1, the Potency was “inactive”. In the case of Clc1ccc(CSc2nnc(/C=C/c3ccccc3)o2)c(Cl)c1, the Potency was “inactive”. In the case of COC(=O)c1ccc(C(=O)OC)c(NC(=S)N2CCN(c3cc(Cl)ccc3C)CC2)c1, the Potency was “inactive”. With Cc1ccc(CS(=O)Cc2ccc(C(=O)N3CCOCC3)o2)cc1 (centres undefined) the Potency was “inactive”. Cc1cccc(NC(=S)NCCN(C2CCCCC2)C2CCCC2)c1 was tested, and the Potency was 8.91 µM (active). For CSCc1cc(N(C)C)nc(SCc2ccc(Cl)cc2Cl)n1, the Potency was 8.91 µM (active). In the case of CCOC(=O)C1=C(NC(=S)NC(=O)c2ccccc2)c2ccccc2CC1(C)C, the Potency was 4.47 µM (active). In the case of COc1ccc(CNC(=O)c2ccc3oc(C(C)C)nc3c2)cc1, the Potency was “inactive”. With CCC1S/C(=N/N=C/c2ccco2)NC1=O (centres undefined) the Potency was 1.26 µM (active). With Cc1ccnc(-n2sc3ccccc3c2=O)n1 the Potency was 11.2 µM (active). For C=CCN1C(=O)C2(OCCCO2)c2cccc(Cl)c21, the Potency was “inactive”. In the case of Cc1[nH]c2ccccc2c1C(=O)CN1CC(C)CC(C)C1 (centres undefined), the Potency was “inactive”. CCC1CCCCN1C(=O)CSc1nc2c(c(=O)n1C)SC(C)C2 (centres undefined) was tested, and the Potency was “inactive”. Cc1ccc(OC(=O)c2cncc(Br)c2)c(C)c1 gave an activity change, negative = inhibition of -23% [at 1.91 µM]. O=C(NC1CC1)C(Cc1ccccc1)NS(=O)(=O)c1ccccc1F (centres undefined) was tested, and the Potency was “inactive”. CCC(C(=O)NCc1cccnc1)n1nc(C)c2sc3ccccc3c2c1=O (centres undefined) was tested, and the Potency was “inactive”. With CN(C)c1ccnc(Nc2ccc(F)cc2)c1C#N the Potency was “inactive”. For O=C(N/N=C/c1ccco1)c1ccc(NC(=O)C2CC2)cc1, the Potency was “inactive”. In the case of CCc1ccc(CN(C)C(=O)C2CCC(=O)N(Cc3cccc(OC)c3)C2)nc1 (centres undefined), the Potency was “inactive”. With COc1cc(/C=N/NC(=O)c2ccoc2C)ccc1OCCN1CCCCC1 the Potency was “inactive”. For COCCN(CCOC)S(=O)(=O)c1ccc(/C(O)=C(\C#N)c2nc3ccccc3[nH]2)cc1, the Potency was 12.6 µM (active). For O=C(Nc1cccc(-c2nc3ccccc3[nH]2)c1)c1ccc(C(=O)Nc2cccc(-c3nc4ccccc4[nH]3)c2)cc1, the Potency was 2 µM (active). In the case of Cc1cc(=O)[nH]c(N/N=C/c2ccc3c(c2)OCCO3)n1, the Potency was “inactive”. For COc1ccc(C=Nc2cccc3ncccc23)cc1, the Potency was “inactive”. For Cc1cc(C(=O)CCl)c(C)n1CC1COc2ccccc2O1 (centres undefined), the Potency was 10 µM (active). COc1ccc2nc(Nc3nc4ccc(NC(C)=O)cc4s3)sc2c1 was tested, and the Potency was 2.82 µM (active). O=C1c2cccc3c([N+](=O)[O-])ccc(c23)C(=O)N1CC1CCCO1 (centres undefined) was tested, and the Potency was 15.8 µM (active). In the case of Cc1c(Cl)c([N+](=O)[O-])nn1Cc1ccc(C(=O)N/N=C\c2cc(Cl)ccc2O)o1, the Potency was 5.01 µM (active). COC(=O)c1ccccc1NC(=O)c1ccccc1NS(C)(=O)=O was tested, and the Potency was “inactive”. CCC(=O)NCCc1nc2ccccc2n1CC was tested, and the Potency was “inactive”. With Cc1ccc2nc(SCC(=O)NC3CCCC3)[nH]c2c1 the Potency was “inactive”. For COc1ccc(-c2nnc(NC(=O)CS(=O)(=O)c3ccc(Cl)cc3)o2)c(OC)c1, the Potency was 17.8 µM (active). For CC(C(=O)N1CCN(c2ccccc2F)CC1)c1ccc([N+](=O)[O-])cc1 (centres undefined), the Potency was “inactive”. With Cc1ccc(C(=O)N/C(=C\c2ccc(F)cc2)C(=O)NCCN2CCOCC2)cc1 the Potency was “inactive”. In the case of Cc1cc(/C=N/NC(=O)CC2(C)OCCO2)c(C)n1-c1ccc(Cl)c(Cl)c1, the Potency was 17.8 µM (active). In the case of COc1cc(C(C(=O)NC2CCCC2)N(C(=O)c2ccco2)c2ccccc2C(C)=O)cc(OC)c1OC (centres undefined), the Potency was “inactive”. COc1cc(OC)cc(C(=O)Nc2ccc(-c3nc4ccccc4o3)c(O)c2)c1 was tested, and the Potency was 11.2 µM (active). In the case of COc1cc(OC)nc(S(C)(=O)=O)n1, the Potency was “inactive”. Cc1cccc(NC(=O)C(C)SCc2ccccc2)c1 (centres undefined) was tested, and the Potency was “inactive”. In the case of COc1ccc(NC(=O)/C(Cl)=C(/Cl)S(=O)Cc2ccc(C)cc2)cn1 (centres undefined), the Potency was “inactive”. For O=C(NCc1ccccc1Cl)C1CCN(c2ncnc3c2nc2n3CCCCC2)CC1, the Potency was “inactive”. In the case of O=C(CSc1ccc(-c2ccccn2)nn1)Nc1ccccc1, the Potency was “inactive”. In the case of CCOC(=O)c1c(NC(=O)CCC(=O)NCc2ccco2)sc2c1CCCC2, the Potency was “inactive”. CCC(=O)NC(=S)Nc1ccc(NC(=O)c2ccco2)c(Cl)c1 was tested, and the Potency was 2.51 µM (active). For O=S(=O)(NC1CCCC1)c1ccc(-n2cnnn2)cc1, the Potency was “inactive”. NC(=O)Cc1nc2scc(-c3ccc(Cl)cc3)c2c(=O)[nH]1 was tested, and the Potency was “inactive”. For O=c1c2cc(Br)ccc2nc(-c2cccc(Cl)c2)n1O, the Potency was 12.6 µM (active). With CCOc1cc(C2C(C(=O)c3ccco3)=C(O)C(=O)N2Cc2ccccc2)ccc1O (centres undefined) the Potency was “inactive”. In the case of CCc1c(C)nc(SCC(=O)NC2CCCC2)[nH]c1=O, the Potency was “inactive”. Cc1ccc(NC(=O)CSCC(=O)NC2CCCCC2)cc1 was tested, and the Potency was “inactive”. In the case of O=C(c1cccc(C(=O)N2CCN(c3ccc(F)cc3)CC2)c1)N1CCN(c2ccc(F)cc2)CC1, the Potency was “inactive”. With O=C(CN1CCN(c2ccc(F)cc2)CC1)Nc1cccc(C(F)(F)F)c1 the Potency was “inactive”. With Cc1ccc(Cn2c(C)c3cnn(CC(=O)NCc4ccccn4)c(=O)c3c2C)cc1 the Potency was “inactive”. In the case of CNC(=S)N1CCN(c2ccccn2)CC1, the Potency was “inactive”. With CCOc1ccc(OCCSc2nc3ccccc3n2CC(=O)O)cc1 the Potency was “inactive”. With Cc1ccc(S(=O)(=O)Nc2ccc3ncccc3c2)cc1 the Potency was “inactive”. For C/C(=N/NC(=O)c1ccncc1)c1ccc2c(c1)OCO2, the Potency was “inactive”. In the case of COc1ccc(CCNC(=O)C(=O)NCC2OCCN2S(=O)(=O)c2ccc(F)cc2)cc1OC (centres undefined), the Potency was “inactive”. CCCCc1nc2cc(C(=O)NCCc3cnn(C)c3)ccc2o1 was tested, and the Potency was “inactive”. For Cc1ccc(N(Cc2ccccc2O)C(=O)c2ccccc2F)cc1, the Potency was “inactive”. For COc1cc(C(=O)NCC2(c3ccccc3)CCCC2)ccc1OC(C)C, the Potency was “inactive”. With CCn1c(C)cc(=O)cc1-c1ccc(Cl)cc1 the Potency was “inactive”. With CCc1ccc(-c2cc(C)no2)cc1S(=O)(=O)NCCc1ccc(S(N)(=O)=O)cc1 the Potency was “inactive”. COc1ccccc1-n1cn[nH]c1=S was tested, and the Potency was “inactive”. For CC(=O)OCC(NC(=O)C(Cc1ccccc1)NC(=O)OC(C)(C)C)C1OC(n2ccc(=O)[nH]c2=O)C(OC(C)=O)C1OC(C)=O (centres undefined), the Potency was “inactive”. COc1ccc(OC)c(C(=O)CSc2nnc(-c3cccs3)o2)c1 was tested, and the Potency was 7.08 µM (active). With CC(=O)c1cccc(NC(=O)CN2C(=O)c3cccnc3Oc3ccc(Cl)cc32)c1 the Potency was “inactive”. For CC(=O)NCCc1nc2cc(NC(=O)c3ccccc3)ccc2n1C, the Potency was “inactive”. COc1ccc(C)cc1N(C(=O)Cn1nnc(-c2ccc(C)o2)n1)C(C(=O)NC1CCCC1)c1ccncc1 (centres undefined) was tested, and the Potency was “inactive”. In the case of Cc1nc(-c2ccccc2)sc1-c1nc(-c2ccccc2)ncc1S(=O)(=O)c1ccccc1, the Potency was “inactive”. In the case of Cc1ccc(-c2nc3ccccc3[nH]2)cc1NC(=O)c1sc2ccccc2c1Cl, the Potency was “inactive”. O=C(N/N=C/c1c[nH]c2ccccc12)c1cc2ccccc2o1 was tested, and the Potency was “inactive”. With COc1cccc(NC(=O)CCc2nnc3ccc(N4CCC(C)CC4)nn23)c1 the Potency was “inactive”. CC1(C(=O)N/N=C/c2cc3c(cc2Br)OCO3)CC1(Br)Br (centres undefined) was tested, and the Potency was “inactive”. CC(=O)/C(=N\Nc1ccc(Cl)cc1Cl)Sc1cccc2cccnc12 was tested, and the Potency was 3.16 µM (active). OC(c1nc2ccc(F)cc2[nH]1)C(O)c1nc2ccc(F)cc2[nH]1 (centres undefined) was tested, and the Potency was “inactive”. Cc1ccccc1-c1n[nH]c(=S)n1C was tested, and the Potency was 2.82 µM (active). O=C(CCCN1CCc2[nH]c3ccc(F)cc3c2C1)c1ccc(F)cc1 was tested, and the Potency was “inactive”. With CCN1C(=NCC(C)C)N[C@@H](CCc2ccccc2)[C@H](C(=O)NCC(C)C)[C@H]1C the Potency was “inactive”. CC(C)=N/N=C1/NC(=O)C(Cc2ccccc2)S1 (centres undefined) was tested, and the Potency was 2.51 µM (active). O=C(NC(=S)Nc1cc(C(F)(F)F)ccc1N1CCOCC1)c1ccc(-c2cccc(Cl)c2)o1 was tested, and the Potency was 10 µM (active). With O=[N+]([O-])c1cccc2ncccc12 the Potency was “inactive”. For Cc1ccc(NS(=O)(=O)c2cc3c(cc2C)NC(=O)CO3)cc1, the Potency was “inactive”. For CC(=O)Oc1ccc(N(C(C)=O)S(=O)(=O)c2ccc3ccccc3c2)cc1Br, the Potency was “inactive”. COc1cccc(C(=O)Nc2ccc(N3CCCC3)cc2)c1 was tested, and the Potency was “inactive”. For CCn1c(SCC(=O)Nc2ccc3c(c2)OCCO3)nnc1C(C)C, the Potency was “inactive”. For O=[N+]([O-])c1cccc(/C([O-])=C(/C(=S)Nc2ccccc2F)[n+]2ccccc2)c1, the Potency was 12.6 µM (active). For COc1ccc(-c2cc(C(=O)N3CCN(Cc4ccc5c(c4)OCO5)CC3)on2)cc1OC, the Potency was “inactive”. For O=C(CCN1c2ccccc2Sc2ccccc21)Nc1ccccc1, the Potency was “inactive”. Molecule NC(=O)c1oc2ccccc2c1NC(=O)Cc1ccccc1 has an activity change, negative = inhibition of -17.9% [at 1.91 µM]. For CS(=O)(=O)c1ccc2nc(NC(=O)c3ccc(Cl)nc3)sc2c1, the Potency was “inactive”. CCN(CC)CCCNC(=O)COc1ccc2oc3c(c2c1)CCCC3 was tested, and the Potency was “inactive”. With O=S(=O)(c1ccccc1)c1nc(Cc2ccccc2)oc1N1CCOCC1 the Potency was “inactive”. For Cn1cccc1/C=N/NC(=O)CNc1cccc2ccccc12, the Potency was “inactive”. CC(C(=O)c1ccc(-c2ccccc2)cc1)[n+]1cccc(Br)c1 (centres undefined) was tested, and the Potency was “inactive”. O=C(Cc1cccc2ccccc12)NCCC1=CCCCC1 showed an activity change, negative = inhibition of 11.1% [at 10 µM].
